Screening results (PubChem BioAssay)
This is a sample that favours compounds with a hit; in the whole collection about 5.7% have one here.
hcDAF12 agonist = activates DAF-12 receptor from parasite H. contortus; activation, % at 6.8 µM; 370,000 tested, 1.4% active; HEK293 hcDAF-12 lit1-tk-luc reporter, luminescence; 0% DMSO, 100% Δ7-dafachronic acid;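 active = activation above the mean of all tested compounds plus 3 SD, cut at about 5.5% in these data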
DAX1 inh-1 = NR0B1 (DAX1) inhibition; inhibition, % at 6.75 µM; HEK293 Gal4-DAX1 luciferase reporter, luminescence; 340,000 tested, 0.99% active;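 active = inhibition above the mean over all tested compounds plus 3 SD, cut at about 4.2% in these data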;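 also: inhibition shows as a rise in luminescence from relieved DAX1 repression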
hgDAF-12 ag = agonists of H. glycines DAF-12 nuclear receptor; HEK293 GAL4-hgDAF12 UAS-luciferase reporter, agonist luminescence; normalized to butyrate control; activation, % at 6.8 µM; 370,000 tested, 1.8% active;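 active = activation above a cutoff set at the mean of all screened compounds plus 3 SD, cut at about 10% in these data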
ssDAF12 agonist = activators of S. stercoralis DAF-12 nuclear receptor. 370,000 tested, 1% active. HEK293 ssDAF-12/GRIP1 lit1-tk-luc reporter, luminescence; % of 3 µM dafachronic acid response. activation, % at 6.8 µM. AID 652126;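 active = activation above the mean over all tested compounds plus 3 SD, cut at about 0.9% in these data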
DAX1 inh-2 = inhibitors of DAX1 repression of SF-1 activated StAR promoter; 370,000 tested, 1.1% active; HEK293T StAR-luciferase reporter, SF-1/DAX-1 repression relief; AID 652010; inhibition, % at 6.8 µM;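 active = inhibition above the mean over all tested compounds plus 3 SD, cut at about 3.6% in these data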;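 also: higher inhibition means more luminescence from relief of DAX-1 repression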
AHR act = activators of human aryl hydrocarbon receptor | P35869 | AHR-responsive luciferase reporter cells, luminescence | activation, % at 5 µM | 320,000 tested, 2.5% active | AID 2796; in the data active = activation above about 47%
Target sequence (P35869 whole entry, looked up): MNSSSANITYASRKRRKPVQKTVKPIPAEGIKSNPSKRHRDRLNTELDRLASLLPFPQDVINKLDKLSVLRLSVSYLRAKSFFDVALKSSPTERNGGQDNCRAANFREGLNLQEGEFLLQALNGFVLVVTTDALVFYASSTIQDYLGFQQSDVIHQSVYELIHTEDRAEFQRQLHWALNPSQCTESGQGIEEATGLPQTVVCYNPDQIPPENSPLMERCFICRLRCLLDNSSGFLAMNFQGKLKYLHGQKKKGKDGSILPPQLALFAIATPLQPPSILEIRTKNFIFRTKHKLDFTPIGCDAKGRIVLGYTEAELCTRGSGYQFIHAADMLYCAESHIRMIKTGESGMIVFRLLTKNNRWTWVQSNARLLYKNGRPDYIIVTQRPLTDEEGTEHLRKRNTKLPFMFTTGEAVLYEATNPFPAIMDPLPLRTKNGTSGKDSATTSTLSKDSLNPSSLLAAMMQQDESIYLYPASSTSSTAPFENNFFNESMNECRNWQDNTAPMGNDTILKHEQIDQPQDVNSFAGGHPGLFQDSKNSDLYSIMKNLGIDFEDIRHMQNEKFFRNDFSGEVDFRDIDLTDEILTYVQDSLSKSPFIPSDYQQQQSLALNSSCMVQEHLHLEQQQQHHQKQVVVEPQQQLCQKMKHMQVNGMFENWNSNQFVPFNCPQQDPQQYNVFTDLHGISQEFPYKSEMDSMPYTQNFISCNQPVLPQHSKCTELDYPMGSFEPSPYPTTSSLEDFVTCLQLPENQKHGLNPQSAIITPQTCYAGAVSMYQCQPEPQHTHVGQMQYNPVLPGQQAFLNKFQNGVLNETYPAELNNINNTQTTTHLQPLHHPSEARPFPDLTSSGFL
Large screens that a line does not name were inactive.

Cc1cc(C)c(-c2nc3ccccc3s2)[nH]1	hcDAF12 agonist 6.3
COc1ccc(-c2nnn(CC(=O)N3CCN(c4ccc(F)cc4)CC3)n2)cc1	DAX1 inh-1 5.3
O=C(CSc1nnc(-c2cccc(F)c2)o1)N1CCOCC1	none
COc1ccccc1NC(=O)CNc1ccc(F)c(Cl)c1	none
Cc1ccc(Nc2nc(C)nc3c2oc2ccccc23)cc1	AHR act 61
Cc1cc(OCC(=O)NCc2cccnc2)c2c(C)cc(=O)oc2c1	none
O=C(CNC(=O)C1CCCCC1)NCc1ccco1	none
S=c1[nH]nc(-c2cccnc2)n1/N=C/c1ccccc1	none
COc1cc(/C=C(\C#N)C(=O)Nc2cccc(C(=O)O)c2)ccc1OCc1ccc(C)cc1	hcDAF12 agonist 6.5
COc1ccc(OC)c(NC(=O)NCc2cccnc2)c1	AHR act 58.2
Brc1cccc2sc(N3CCCC3)nc12	hgDAF-12 ag 11
COc1ccc(-n2c(SCC(=O)Nc3nccs3)nnc2-c2ccc(Cl)cc2)cc1	none (no result: AHR act)
c1ccc(-c2nc3ccccc3o2)nc1	none
O=C1CCCc2c1ccc1ccccc21	none (no result: AHR act)
COc1cccc(NC(=O)CSc2ccccn2)c1	hgDAF-12 ag 13
COC(=O)[C@]12C[C@H](CC(=O)N3CCN(C(=O)C4CC4)CC3)C(=O)N(Cc3cccc4ccccc34)C1=C[C@H](C(C)C)O[C@@H]2C1CC1	none (no result: DAX1 inh-1, AHR act)
COc1ccc(N2C[C@@]3(O)CC[C@@H](O)[C@@H](OC)[C@@H]3[C@@](C)(O)[C@@H]2CC=C(C)C)cc1	none (no result: DAX1 inh-1, AHR act)
O=C1c2ccccc2C(=O)c2c(Nc3ccc(CCO)cc3)ccc(O)c21	AHR act 68.5
CCCn1c(=O)c2[nH]c(-c3ccc(OCC(=O)Nc4ccc(C#N)cc4)cc3)nc2n(CCC)c1=O	none
CC(=O)N/N=C(\C)CCc1ccccc1	none
CN1CCN(NC(=S)NC2CCCC2)CC1	none
COCCNC(=O)CN(C(=O)CCC(=O)Nc1ccccn1)c1ccc(C)cc1C	none
Cc1cc(CNC(=O)CC2C(=O)NCCN2Cc2ccccc2C(F)(F)F)on1 (centres undefined)	none
N/C(=N\OC(=O)CCC1CCCC1)c1ccccn1	DAX1 inh-2 4.2
COc1cccc(COc2ncnc3sccc23)c1	none
Cc1nc(N2CCN(c3ccccn3)CC2)c2c(C)c(C(=O)Nc3ccccc3F)sc2n1	DAX1 inh-1 5.3
COc1ccccc1C1N(c2ccc(F)cc2)C(=O)C2CCCN21 (centres undefined)	none
CCC(C)C(NC(=O)C(Cc1ccc(O)cc1)NC(=O)OCc1ccccc1)C(=O)OC (centres undefined)	none (no result: DAX1 inh-1, AHR act)
C/C(CC(=O)Nc1cccc(Br)c1)=N\NC(=O)c1ccc(O)cc1O	none
CCOC(=O)c1sc(N=NC2=C(O)CC(C)(C)CC2=O)c(C(=O)OCC)c1C	none
CCNc1sc(C(=O)c2cccs2)c(N)c1-c1nc2ccccc2s1	AHR act 55
c1ccc(CSc2nnc(-c3cccs3)o2)cc1	none
O=C(NNC1CC(=O)N(c2ccc(Cl)cc2)C1=O)c1ccccn1 (centres undefined)	ssDAF12 agonist 0.9
CCOC(=O)N1CCN(C(=O)CSC2=NS(=O)(=O)c3cc(F)ccc3N2)CC1	DAX1 inh-1 4.8
COc1ccc(NCC(=O)Nc2cc(S(=O)(=O)N3CCOCC3)ccc2N2CCOCC2)c(OC)c1	DAX1 inh-1 7.1
CC1CC(C)CN(C(=O)CSc2nnc(-c3ccco3)o2)C1 (centres undefined)	DAX1 inh-1 4.8
CCOC(=O)c1oc2ccc(CNCCO)c(Cl)c2c1C	hcDAF12 agonist 6.1
COc1ccc(/C=C2\SC(N3CCCCC3)=NC2=O)cc1	AHR act 48.5
COc1ccc(NC(=O)NNC(=O)C(C)Oc2ccc3ccccc3c2)cc1 (centres undefined)	none (no result: AHR act)
Cc1ncoc1C(=O)N1CCc2c([nH]c3ccccc23)C1C(C)(C)C (centres undefined)	hcDAF12 agonist 5.6, ssDAF12 agonist 1.0
O=C(COC(=O)c1cc(=O)[nH]c2ccccc12)Nc1ccccc1F	none
O=C(NCCC1=CCCCC1)NC1CCCCC1	hgDAF-12 ag 10.6
Cc1cc(C)cc(NC(=O)Nc2ccc3ccccc3n2)c1	AHR act 56.5
O=c1c2c(-c3cccs3)csc2ncn1-c1ccc(Br)cc1	AHR act 65
CCc1cc2c(NC(Cc3c[nH]c4ccccc34)C(=O)O)nc(C)nc2s1 (centres undefined)	none
CCCCOC(=O)Nc1nnc(C(C)C)s1	DAX1 inh-1 5.7, hgDAF-12 ag 11
CN(C)N1C(N)=C(C#N)C(c2cccc3ccccc23)C2=C1CC(c1ccccc1)CC2=O (centres undefined)	DAX1 inh-1 5.6
COc1cc(C2C3=C(COC3=O)OC(C)(C)Oc3cc4c(cc32)OCO4)cc(OC)c1OC (centres undefined)	DAX1 inh-2 4.1 (no result: AHR act)
C=CCc1cccc(/C=N/NC(=O)CCCNc2ccc(C)cc2)c1O	none
Cc1ccc(N(CC(=O)NCCc2ccccc2)C(=O)CCC(=O)Nc2cc(C)ccn2)cc1	DAX1 inh-1 5.4
CCCn1nc(C(=O)OCC(=O)Nc2ccc(C)cc2)c2ccccc2c1=O	none
COc1ccc(NC(=O)O/N=C/c2c(C)nn(C(C)(C)C)c2C)cc1	DAX1 inh-1 6.3
COc1ccc(C(CNC(=O)C2COc3ccccc3O2)N2CCCC2)cc1 (centres undefined)	none
Cc1ccc(-n2nc(C)c(NC(=O)CCl)c2C)cc1C	AHR act 51.6
CCn1c2ccccc2c2cc(NC(=O)CSc3nnc(-c4ccccc4OC)n3N)ccc21	AHR act 57.0
Cc1nnc(SCc2cccc3ccccc23)s1	DAX1 inh-1 7.0
Cc1cc(C(=O)N/N=C/c2ccncc2)c(C)o1	DAX1 inh-1 4.8
O=C(c1cc(-c2ccc(F)cc2)on1)N1CCCCCC1	hgDAF-12 ag 12.3
COc1cc(OC)cc(-c2sc3ccc(OC)cc3c2C#CCO)c1	AHR act 49
C=CCn1c(SCC(=O)NCC2CCCO2)nc2c([nH]c3ccccc32)c1=O (centres undefined)	AHR act 55.3
CCOC(=O)N1CCC(N2CC34C=CC(O3)C(C(=O)Nc3ccc(C)cc3)C4C2=O)CC1 (centres undefined)	DAX1 inh-1 4.5, AHR act 77
CCOC(=O)C1(Cc2ccc(Cl)cc2)CCN(C(=O)CCc2ccncc2)CC1	none
CC(=O)Nc1ccc(CCc2nc3ccccc3[nH]2)cc1	none
